Results reported in PubChem BioAssay AID485297 (National Center for Advancing Translational Sciences (NCATS), 2010).
Screen size: about 320,000 compounds; about 9,100 (2.8%) were called active. Inconclusive results (about 3%) are left out. The call rests on the fitted dose curve; in most records, active means well fitted activation curve with a large enough effect; inconclusive means small, poorly fitted or top-dose-only effect; inactive means no such curve, though single readings can be large or run the other way. Only a selection was taken, and actives are over-represented in it overall.

assay: qHTS Assay for Rab9 Promoter Activators; conditions: Huh7 Rab9 promoter-luciferase reporter, luminescence, 24 h; series mostly up to 9.22 µM; activation, negative = inhibition: at the top concentration; further: nearly all actives have a fitted effect of over 60% in size; on activation, negative = inhibition: % of control where 0% means no effect
Method in brief: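 Huh7 cells stably carrying a Rab9 promoter-luciferase reporter, 1500 cells per well in OP-MEM I with 10% FBS, treated with compound 24 hours at 37C. Luciferase activity read by luminescence after 10 minutes with Amplite reagent.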
Potency means the concentration at half of the fitted maximal effect.

activation, negative = inhibition, inactive:
COc1ccc(OCCNC(=O)c2cc(C3CC3)nc3c2cnn3C(C)C)cc1 -7.29%
CCOc1ccc(C(=O)NCC(=O)N2CCN(c3ccc(C(F)(F)F)cn3)CC2)cc1 -12%
Nc1ccn(CC(=O)N2CCN(c3ccccn3)CC2)c(=O)n1 -3.9%
C[C@H](NC(=O)c1ccccc1)C(=O)OCC(=O)c1c[nH]c2ccccc12 6.31%
Cn1ccc(NC(=O)Nc2ccc(Cl)cc2)n1 25.5%
O=C(c1ccc(Cl)nc1)N1CCN(S(=O)(=O)c2ccc3c(c2)OCCO3)CC1 1.05%
CN(c1ccccc1)S(=O)(=O)c1cccc(NC(=O)Cc2ccc(Cl)cc2)c1 -4.08%
CCc1ccccc1NC(=O)CSc1nnc(-c2ccncc2)o1 -3.31%
O=C(CN(C(=O)CCC(=O)Nc1nccs1)c1ccc(F)cc1)NCc1ccc2c(c1)OCO2 2.57%
CS(=O)(=O)Nc1ccccc1C(=O)OCC(=O)NC1CC1 -1.03%
CSc1ccccc1OCc1cc(C(=O)N(C)CCc2c(C)n[nH]c2C)no1 20.2%
Cc1nn(Cc2ccc(Cl)cc2)c(Cl)c1/C=N/NC(=O)c1cccnc1 -0.877%
Cc1nnc2n1N=C(c1ccccc1)CS2 -13.1%
Cc1sc2ncn(CC(=O)NCCCC(=O)NCc3ccc(F)cc3)c(=O)c2c1C 1.73%
CCCCN(C(=O)C1CCC1)c1c(N)n(Cc2ccccc2)c(=O)[nH]c1=O -2.45%
O=C1Cc2cc(S(=O)(=O)Nc3cccc(F)c3)ccc2N1 1.59%
COc1ccc(Cl)cc1C(=O)OCC(=O)NCc1cccs1 2.82%
O=C(Nc1ccc(Cl)cc1)OCc1cc(-c2ccccc2)on1 0.695%
O=C(N/N=C/c1cccc(Br)c1)c1ccc(N2CCCC2=O)cc1 -0.625%
Cc1nc(-c2ccc(Cl)cc2)sc1C(=O)CBr 5.69%
Cc1ccc(C(=O)NCC(c2cccs2)N(C)C)cc1S(=O)(=O)N1CCOCC1 (stereo unspecified) -1.2%
CN(C)c1nc(=Nc2cccc(Cl)c2)ss1 0.0085%
Cc1ccc(NC(=O)CCCNC(=O)c2ccc(Cl)cc2)cc1S(=O)(=O)N1CCCCC1 0.323%
O=C(O)/C=C/c1ccc2c(c1)OCCO2 0.952%
O=C(CNC(=O)c1ccccc1)NCC(=O)OCC(=O)c1ccccc1 -4.76%
COc1ccc(C(=O)NC(=S)Nc2ccc(Cl)cn2)cc1OC -0.572%
O=S(=O)(NCc1ccccc1Br)c1ccccc1Br -5.13%
CCOC(=O)c1c(C)[nH]c(C(=O)OCC(=O)c2ccc(OC)cc2OC)c1C 3.1%
COC(=O)C1=CO[C@@H](O[C@@H]2O[C@H](CO)[C@@H](O)[C@H](O)[C@H]2O)C2C1C[C@H](O)[C@@H]2C (stereo partly specified) -1.85%
O=C(NNC(=O)c1cccc(S(=O)(=O)Nc2ccc(Cl)cc2)c1)c1ccc(=O)[nH]c1 -0.571%
COc1ccc(C(=O)N2CCN(c3ccc(C(C)=O)cc3F)CC2)cc1S(=O)(=O)NC1CC1 -4.32%
O=C(CN1C2=NCCN2c2ccccc21)c1cccs1 -0.857%
Cc1ccccc1C(=O)NC(=S)Nc1ccc(N2CCN(C(=O)c3ccccc3)CC2)cc1 -8.82%
O=C(CCNS(=O)(=O)c1ccccc1)NCCSc1ccc(Br)cc1 -2.67%
CC(NS(=O)(=O)c1ccc(Cl)cc1)C(=O)Nc1ccc2c(c1)OCCO2 (stereo unspecified) 5.09%
COC(=O)[C@@H]1CCCN1C(=O)c1cc(COc2cccc3cccnc23)on1 1.02%
COc1cccc(N2CCN(CC(=O)Nc3ccnn3C3CCCC3)CC2)c1 -21.1%
O=C(CNC(=O)C(c1ccccc1)c1ccccc1)N/N=C\c1ccc2c(c1)OCO2 8.43%
Cc1c(NC(=O)CSCc2ccccc2)cccc1C(=O)O 2.13%
CCCCNC(=O)Cn1nc(C)c(S(=O)(=O)N2CCOCC2)c1C -1.92%
CC(C)Cn1c(N)c(C(=O)COC(=O)C2CCCN2C(=O)c2cccs2)c(=O)n(C)c1=O (stereo unspecified) -0.406%
CCOc1ccc(NC(=O)CN(C)C(=O)CCSc2ccc(F)cc2)cc1OCC -5.95%
C=CCn1c(SCC(=O)Nc2ccc(NC(C)=O)cc2)nc2sc(C)c(C)c2c1=O -8.33%
COc1ccc(Cl)cc1NC(=O)CN(C)CC(=O)Nc1ccc2c(c1)OCO2 0.254%
COC(=O)c1ccc(N2CCOCC2)c(NC(=O)c2ccc3c(c2)OCCO3)c1 3.46%
COC(=O)c1cc(-c2cccs2)nc2ccccc12 -3.27% [at 1.84 µM]
O=C(/C=C(O)/C=C/c1ccc(O)cc1)/C=C/c1ccc(O)cc1 -2.14%
Cc1ccc(-c2csc(NC(=O)C3=COCCO3)n2)cc1C -1.89%
COc1cc([C@H](Cc2ccccc2)NC(C)=O)oc(=O)c1 3.07%
CCOc1ccc(Nc2nc(Cl)nc(N3CCN(c4ccc(OC)cc4)CC3)n2)cc1 -7.09%
CCOC(=O)c1sc(=NC(=O)c2ccc(Br)cc2)n(C)c1C 0.397%
O=C(NCc1ccccc1CN1CCCC1)c1cccc(S(=O)(=O)Nc2ccc(F)cc2)c1 -1.74%
S=C(NCc1cccnc1)Nc1ccc(Cl)cc1Cl 2%
COc1ccc(OC)c(CN2CCN(C(=O)CNC(=O)c3cc(C)cc(C)c3)CC2)c1 -0.729%
Cc1cccc(NC(=O)Nc2ccc(OCc3ccccc3)cc2)n1 -0.949%
CCC1CCC2(CC1)NC(=O)N(CC(=O)Nc1ccc(OC)cc1)C2=O (stereo unspecified) -5.48%
O=C(NCCOc1ccccc1Cl)C(=O)Nc1ccccc1 13%
O=c1ccc2c(-c3ccccc3S(=O)(=O)O)c3ccc(O)c(O)c3oc-2c1O -11.8%
CCOc1ncccc1C(=O)Nc1ccc(S(=O)(=O)Nc2nc(C)cc(C)n2)cc1 -2.54%
Clc1ccc(-c2nnc(SCc3nc4ccccc4s3)o2)cc1 29.6%
Cc1ccccc1NC(=O)NNC(=O)OC(C)(C)C -1.38%
C/C(=N\Nc1ccc(S(N)(=O)=O)cc1[N+](=O)[O-])c1cccs1 8.35%
CCCCN1Cc2c(nc3cc(-c4ccccc4)[nH]n3c2=O)C1=O -6.04%
CC(=NCc1ccco1)C1=C(O)c2ccccc2C1=O 27.3%

Potency, active:
O=C(Nc1nc(-c2cccnc2)cs1)c1ccccc1F 3550 nM
CCC(=O)Nc1ccc(-c2ccc(N3CCCCC3)nn2)cc1 1580 nM
CSc1ccccc1OCc1cc(C(=O)N2C[C@H]3CC[C@H]2C3)no1 2820 nM
CC1CCN(C(=O)COC(=O)c2cc(=O)[nH]c3ccccc23)CC1 2510 nM
CCOc1ccc(-c2nnc(-c3ccco3)o2)cc1 355 nM
Cc1ccc(-n2c(C)cc(/C=C(\C#N)C(=O)NCC3CCCO3)c2C)cc1 (stereo unspecified) 3980 nM
CC1CCCN(C(=O)CN2C(=O)c3ccccc3S2(=O)=O)C1 (stereo unspecified) 2820 nM
O=C(Nc1ccccc1)c1ccc2c(c1)OCO2 2510 nM
CCNc1nc(-c2cc3ccccc3o2)cs1 1260 nM
O=C(c1ccc(F)cc1)N1CCC(n2nnc3ccccc32)CC1 1120 nM
Cc1cc(NC(=O)COc2ccccc2C#N)no1 3550 nM
Cc1cccc(Nc2nc(-c3ccccc3)cs2)n1 3980 nM
